# According to ChEMBL document CHEMBL3988442, “University of Dundee, Small-Polar-MMV Screening Library” (2021):
# Among all 38,000 compounds or so, about 1,200 (3.2%) showed an effect of 50% or more. The median lay at about -58%. The list comes from a sample in which strong results are over-represented; it also holds similar structures and randomly drawn compounds.
# Test system: Plasmodium falciparum
# Test: Calibr Malaria Delayed Death Assay SOP
# Type: functional, organism-based
# Design: scale not given: in the data most compounds retested in dose-response had high values
# Settings: concentration 4.99e-06 (unit not given; other assays of the set use mol/L)
row,Compound,Percent Effect [%]
1,O=C(C1CCCCC1)N1CCC(c2n[nH]c3nccnc23)CC1,-76.32
2,Cc1cnc(N2CCC(OCCN3CCCCC3)C2)nc1C (centres undefined),23.23
3,C[C@@H]1CN(C(=O)CCN2CCCC2)CC[C@@]1(O)C1CCOCC1,-34.11
4,CCOC(=O)C1=NOC(Cc2cc(OC)c3c(c2)OCO3)C1 (centres undefined),-124.2
5,COc1ccccc1CNC(=O)N1CCN(Cc2cc(C)on2)CC1,-4.63
6,COCC1CC2(CCN(C(C)=O)CC2)CN1Cc1csc(C)n1.O=C(O)C(F)(F)F (centres undefined),-10.79
7,COCc1ncc(-c2nccn2CCS(C)(=O)=O)cn1,-109
8,CC/C=C(/C)C(=O)NCCc1csc(N2CCCC2)n1,23.92
9,CCOC1CCN(C(=O)c2ccc(-n3ncc(C#N)c3N)cc2)CC1,-36.9
10,CN(C)C(=O)CO[C@H]1CN(Cc2ccoc2)[C@@H]2COC[C@H]12.O=C(O)C(F)(F)F,-8.838
11,CCn1nc2c(cc1=O)CN(c1ncnc3sccc13)CC2,2.158
12,COc1cc2c(cc1CN1C[C@@H](CN3CCOCC3)[C@@H](CO)C1)CCC2,19.43
13,CN(C)CCN(C)S(=O)(=O)Cc1ccc(Br)cc1,62.66
14,CCNS(=O)(=O)c1cccc(CSC)c1,-125.2
15,CC(C)Cc1cc(C(=O)NCC2CCCN(Cc3ccco3)C2)on1 (centres undefined),-23.35
16,CC(C)Nc1nc2c(c(N(C)C)n1)CCN(Cc1nccn1C)CC2.O=C(O)C(F)(F)F,53.11
17,O=C(N[C@@H]1CCCNC1)C1(Oc2ccc(Cl)cc2)CCNCC1,-19.49
18,COCCCNC(=O)Cn1c(-c2cccc(Cl)c2)nc(C)cc1=O,-51.33
19,CN1CCC(NCC2(O)CCCN(Cc3ccccc3F)C2=O)CC1 (centres undefined),4.135
20,Cc1cnc(N2CCC3(CC2)CN(Cc2cccs2)CCO3)nc1.O=C(O)C(F)(F)F.O=C(O)C(F)(F)F,-40.39
21,OC(CNc1ccncn1)CN1CCCCCC1 (centres undefined),-2.039
22,CN1CCN(C[C@@H]2OC[C@H]3CN(Cc4ccsc4)CC[C@H]32)CC1.O=C(O)C(F)(F)F.O=C(O)C(F)(F)F.O=C(O)C(F)(F)F,7.397
23,CC(=O)N(C)c1nc(CN2CCCC2Cn2cncn2)cs1 (centres undefined),-120.1
24,Cc1ccc(C2CN(CCCC#N)CCO2)c(C)c1 (centres undefined),-121.1

row,Compound,Percent Effect [%]
1,COc1ccc(Br)c(NC(=O)NCc2cnn(C)c2)c1,-45
2,CCc1ncc(CN2CCC(CCc3ccccc3)CC2)cn1,5.724
3,CNC(=O)N1CCC2(CC1)c1ncc(-c3cccc(F)c3)n1CCN2C.O=C(O)C(F)(F)F,-80.59
4,COc1c(CNC2CCOc3ccccc32)c(C(C)C)nn1C (centres undefined),-23.6
5,COC(=O)c1cc(OCC2CCC2)cc(C(=O)N[C@H](C)C(N)=O)c1,-189.7
6,COc1ncccc1CN1C[C@@H]2COC[C@]2(COc2ccccn2)C1.O=C(O)C(F)(F)F.O=C(O)C(F)(F)F.O=C(O)C(F)(F)F,-20.51
7,CN(C)c1nc(NCCc2cnccn2)ncc1F,-28.24
8,CC(C)(C)c1oc(C(N)=O)cc1CN1CCCCC(N)C1 (centres undefined),3.928
9,O=C(NC1CC1)C1CNCCN1C(=O)CCOc1ccccc1 (centres undefined),-111.6
10,Cc1cccc(C(=O)N(C)C2CCN(c3ccccn3)CC2)c1C,-82.1
11,CCCn1ccnc1CN1CCc2[nH]cnc2C1Cc1ccccc1 (centres undefined),64.79
12,O=C(NCC(O)c1ccsc1)Nc1cccs1 (centres undefined),-26.53
13,CC(NCc1ccc(OCC(N)=O)cc1)c1ccc(Cl)c(Cl)c1.Cl (centres undefined),2.26
14,NC(=O)Cn1cnc2nc3n(c2c1=O)CCC3,-106.4
15,O=C(NCCCO)c1cc(-c2cc[nH]n2)n2ccccc12.O=C(O)C(F)(F)F,-31.15
16,O=C(O)C(F)(F)F.O=C(O)C(F)(F)F.c1csc(CN2CC3(CCN(Cc4ccsc4)C3)C2)n1,-42.12
17,COc1cc(OC)cc(-c2noc(C(N)CCSC)n2)c1 (centres undefined),-32.31
18,Cc1csc(C2CCCCN2C(=O)c2cc(C(C)C)[nH]n2)n1 (centres undefined),75.22
19,CC(C)(C)c1ccc(C2(C(=O)NCCCS(C)(=O)=O)CC2)cc1,-66.39
20,Cc1ccc(C(=O)N2CCC3(CCC(=O)N(C(C)C)C3)CC2)c(O)c1,-20.48
21,CC1CCCN(Cc2ccc(CNC(=O)NCc3ccon3)cc2)C1 (centres undefined),-178.1
22,Cc1ccsc1CN(c1nc(CCN)nc2ccccc12)C1CC1,51.16
23,CCc1ccc2nc(NCCOCCO)cc(C)c2c1,-140.8
24,Cc1nc(CN2CCCC(N(C)Cc3cnn(C)c3)C2)no1 (centres undefined),-49.27

row,Compound,Percent Effect [%]
1,Cc1cccc(C2(NCCCS(C)(=O)=O)CCCC2)c1,88.41
2,Cc1ccc(C(CCNCCCN(C)C)C2CCOC(C)(C)C2)cc1.O=C(O)C(=O)O (centres undefined),83.16
3,CO[C@H]1CN(C(C)C)C[C@@H]1NC(=O)Nc1ccc2oc(C)cc2c1,-10.12
4,Cc1csc(C2CCCCN2C(=O)CN(C)C2CC2)n1 (centres undefined),-127
5,CC(C)Oc1ncnc2c1CCN(Cc1ccco1)CC2.O=C(O)C(F)(F)F,60.03
6,CCOc1cccc(CNC(=O)NCC(O)c2cccc(F)c2)c1 (centres undefined),-6.007
7,O=C1NCCCC12CCN(S(=O)(=O)N1CCOCC1)C2 (centres undefined),-32.12
8,CN(C)c1ncccc1CNCc1ccc(N2CCOCC2)cc1,-64.22
9,CC(NCC1CCN(CCO)CC1)c1cccnc1 (centres undefined),-40.75
10,CC(C)c1cc(C(=O)NC2CCN(CC(N)=O)CC2)nn1C(C)(C)C,-153
11,CCN1CCC(N2C[C@@H](C(=O)O)[C@H](c3cccc(OC)c3)C2)CC1,-103.5
12,Cc1cccc(N2CC[C@H]3[C@H](CO[C@@H]3CN(C)Cc3ccco3)C2)n1.O=C(O)C(F)(F)F.O=C(O)C(F)(F)F,3.761
13,O=C(CCc1ccccc1)NCC1CCN(Cc2ccsc2)CC1,18.12
14,Cc1ccc2c(c1)C(NC(=O)N(C)C)CC21CCN(C)CC1.O=C(O)C(F)(F)F (centres undefined),-16.75
15,CCc1nc(CN2CCCC(N(C)Cc3cnc(C)cn3)C2)no1 (centres undefined),-35.57
16,O[C@H]1CC[C@@H](Cc2cc(-c3ccccn3)on2)O[C@@H]1CNCC1CC1,-74.71
17,O=C(O)C(F)(F)F.O=C(O)C(F)(F)F.c1cncc(CO[C@H]2CN(Cc3ccco3)[C@@H]3COC[C@H]23)c1,-20
18,O=C(CCN1CCCC1c1cccc2c1OCCO2)N1CCCCC1 (centres undefined),72.46
19,CCn1ccc(-c2cc(C(=O)O)n3ncc(Cl)c3n2)n1,-63.4
20,CCNc1nc(C)c(C(=O)N(C)Cc2nc(CC)no2)s1,-30.42
21,Cl.Cl.O[C@@H]1C[C@@](CNCc2cccc(Cl)c2)(COc2cccnc2)C[C@@H]1O,34.26
22,O=C(c1csnn1)N1CCCC(n2cncn2)C1 (centres undefined),-97.91
23,CCc1nn(C)c(Cl)c1CN1CCCC2(CC1)CN(C)C(=O)O2 (centres undefined),-46.66
24,CC(C)[C@]1(O)CN(C(=O)C2(Cn3cccn3)CC2)C[C@H]1C,-13.49

row,Compound,Percent Effect [%]
1,CCS(=O)(=O)N1CCN(CCn2cccn2)c2nc(C)ccc2C1.O=C(O)C(F)(F)F,-65.79
2,COCCNc1nc(C2CCCC2)nc2c1CCNCC2,52.24
3,Cc1ccc(S(=O)(=O)CCC(=O)N(C)Cc2cnn(C)c2)cc1,-22.92
4,O=C(NCCc1cnccn1)c1cccc(S(=O)(=O)NC2CCOC2)c1 (centres undefined),-80.94
5,COc1cccc(CNCc2ccc(F)c(Cl)c2)c1O,79.38
6,O=C1CN(C(=O)c2ccc(Cl)cc2)CC(O)CN1Cc1cccs1 (centres undefined),-105.2
7,CC1(C)COCCN1C(=O)c1ccc(Cn2cncn2)cc1,-28.18
8,c1cc(-c2cnccn2)cc(-c2ccn(CCN3CCCCC3)n2)c1,41.47
9,COc1cccc(C(=O)N2CCCC(CNS(C)(=O)=O)C2)c1 (centres undefined),-46.69
10,O=C(NCCc1cccc(F)c1)c1nc2c(s1)CCCN2C(=O)C1CC1,-105
11,COC(=O)c1ccc(C(=O)N2CCC(c3nnc(C)s3)CC2)cc1,-39.58
12,CCN(CC)S(=O)(=O)c1ccc(CNC(=O)N2CCC(C#N)CC2)cc1,-96.87
13,Cc1c(C(=O)NC2=NCCS2)cnn1-c1ccc(Cl)cc1,-71.42
14,NC1CCCCN(Cc2cc(C3CCCCC3)no2)C1 (centres undefined),62.41
15,c1cc(-c2n[nH]cc2-c2ccnc(N3CCCC3)n2)ccn1,80.23
16,CN1C(Cn2cccn2)C[C@@H]2CN(Cc3ccccn3)CC[C@@H]21.O=C(O)C(F)(F)F.O=C(O)C(F)(F)F.O=C(O)C(F)(F)F.O=C(O)C(F)(F)F (some centres undefined),41.52
17,CCC(=O)NCC(=O)NCC(C)(C)c1cccc(Br)c1,86.82
18,O=C1CCCN1Cc1ncn2c1CN(C(=O)C1CC=CC1)CCC2,-7.909
19,CC(C)(O)CCc1cccc(C(=O)NCc2cnn3cccnc23)c1,-126.6
20,Cl.O=C1CC2(CCCNC2)C(=O)N1Cc1ccc(F)cc1 (centres undefined),-29.07
21,Cc1ccc(CS(=O)(=O)N2Cc3c(CN(C)C)nn(C)c3C2)cc1.O=C(O)C(F)(F)F,28.75
22,O=C(O)C(F)(F)F.O=C(O)C(F)(F)F.c1ccc(COC[C@@H]2CCC[C@]23CN(Cc2nccs2)CCO3)nc1,-24.57
